Test systems include NCI-H23 lung; NCI-H226 lung; NCI-H322M lung; HOP-62 NSCLC; NCI-H460 lung; NCI-H522 lung; A549/ATCC NSCLC; 786-0 renal; COLO 205 colon.
What all share (assay): NCI-60 one-dose screen, 48 h (100 = growth as untreated, 0 = no growth, -100 = all killed)
Conditions in all cases: 10 µM unless noted

The panel holds about 83,000 compounds, 20% with a hit somewhere; the sample as a whole holds those more often.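 Assay: single dose, 48 h. Readout: percent growth (0 = no net growth; negative = cell death). Active: <10.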 A number with no mark means an inactive call. The source made the active and inactive calls.

On to `O=C(O)c1ccccc1Oc1cc(-c2ccco2)nc(OCCN2CCOCC2)n1`, for which the growth with NCI-H23 lung was 106%; in the test on NCI-H226 lung it was 97%; with NCI-H322M lung, 94.6%; in the test on HOP-62 NSCLC it was 99.9%; with NCI-H460 lung it was 116%; in the test on NCI-H522 lung it was 92.1%. The growth in the test on A549/ATCC NSCLC was 106%; in the test on 786-0 renal, 96.5%; in the test on COLO 205 colon, 103%.

With `Cn1c(=O)c2c(nc(N/N=C/c3ccccc3Cl)n2C)n(C)c1=O`, the growth is 94.4% in the test on NCI-H23 lung; 107% in the test on NCI-H226 lung; 116% with NCI-H322M lung; 112% in the test on HOP-62 NSCLC; 120% with NCI-H460 lung; 83.1% in the test with NCI-H522 lung. Also, the growth is 107% in the test on A549/ATCC NSCLC, 97.8% in the test with 786-0 renal and 113% with COLO 205 colon.

For `CC(SC(C)C(=O)N/N=C/c1cccc(Cl)c1)C(=O)N/N=C\c1cccc(Cl)c1` (stereo not given), the growth was 86.8% with NCI-H23 lung; 93.2% in the test on NCI-H226 lung; 84.3% with NCI-H322M lung; 90.4% with HOP-62 NSCLC; 20.5% in the test with NCI-H460 lung; 60% with NCI-H522 lung. The growth in the test with A549/ATCC NSCLC is 15.2%; with 786-0 renal it was 90.9%; with COLO 205 colon, 74.7%.

For the compound `c1ccc2c(N=NSc3ncnc4nc[nH]c34)c3ccccc3nc2c1`, the growth in the test on NCI-H23 lung is -8.68% (active); in the test with NCI-H226 lung, -23% (active); in the test on NCI-H322M lung, 8.38% (active); with HOP-62 NSCLC, -49.9% (active); in the test on NCI-H460 lung, 2.58% (active); with NCI-H522 lung, -74.9% (active). Besides, the growth in the test with A549/ATCC NSCLC is -24.4% (active); in the test on 786-0 renal, -5.12% (active); in the test on COLO 205 colon, -95.3% (active).

With `N/C(=C\C(=O)n1nc(-c2ccccc2)cc1N)c1ccccc1`, the growth with NCI-H23 lung is 58.3%; in the test on NCI-H226 lung, 73.4%; with NCI-H322M lung, 65.4%; with HOP-62 NSCLC, 64%; in the test with NCI-H460 lung it was 36%; in the test with NCI-H522 lung it was -22.3% (active). For the same compound, the growth with A549/ATCC NSCLC is 55.1%; in the test on 786-0 renal, 65%; with COLO 205 colon, 41.6%.

For the compound `O/N=C1\c2ccccc2-c2ccc(Br)cc21`, the growth was 96.1% in the test on NCI-H23 lung; 103% in the test on NCI-H226 lung; 101% with NCI-H322M lung; 113% in the test on HOP-62 NSCLC; 106% in the test with NCI-H460 lung; 95.8% in the test with NCI-H522 lung. Further, the growth in the test with A549/ATCC NSCLC was 97.4%; in the test with 786-0 renal it was 98.6%; in the test with COLO 205 colon, 136%.

As to `COc1ccc(-c2cc(-c3ccc(OC)cc3)c3sc(=O)[nH]c3n2)cc1`, the growth was 98% with NCI-H23 lung; 71% in the test with NCI-H226 lung; 82.3% in the test with NCI-H322M lung; 70.5% in the test on HOP-62 NSCLC; 94% with NCI-H460 lung; 69.1% with NCI-H522 lung. For the same compound, the growth is 78.4% with A549/ATCC NSCLC, 79.3% in the test on 786-0 renal and 107% in the test on COLO 205 colon.

With `O=C1CCCN1C1CCN2CCCc3cccc1c32` (stereo not given), the growth with NCI-H23 lung is 105%; in the test with NCI-H226 lung, 111%; with NCI-H322M lung it was 114%; in the test with HOP-62 NSCLC, 97%; in the test with NCI-H460 lung, 110%; in the test with NCI-H522 lung it was 84.2%. For the same compound, the growth in the test on A549/ATCC NSCLC is 107%; in the test on 786-0 renal it was 101%; in the test with COLO 205 colon, 110%.

Turning to `Nc1c(N)c2ccccc2c2ccccc12`, the growth in the test with NCI-H23 lung is 98.4%; with NCI-H226 lung it was 92.2%; in the test on NCI-H322M lung, 115%; in the test with HOP-62 NSCLC, 95%; in the test on NCI-H460 lung, 113%; with NCI-H522 lung it was 111%. The growth is 105% in the test with A549/ATCC NSCLC, 103% with 786-0 renal and 124% in the test on COLO 205 colon.

For the compound `CCCCOC(=O)c1cc(O)c(O)c(O)c1`, the growth in the test with NCI-H23 lung was 88.2%; in the test with NCI-H226 lung it was 96.7%; in the test on NCI-H322M lung it was 86.5%; in the test with HOP-62 NSCLC, 76.2%; in the test on NCI-H460 lung it was 58.9%; in the test with NCI-H522 lung it was -1.17% (active). In addition, the growth with A549/ATCC NSCLC is 64.7%; in the test with 786-0 renal, 79.2%; with COLO 205 colon, 101%.

As for `CC(=O)O[C@@H]1CC2C(C)(C)CCCC2(C)C2=C1C(=O)C(C(C)C)=CC2=O` (stereo not given in full), the growth in the test with NCI-H23 lung is 8.94% (active); in the test on NCI-H226 lung, -78% (active); in the test with NCI-H322M lung, -19.1% (active); with HOP-62 NSCLC, -25.6% (active); with NCI-H460 lung it was -8.52% (active); in the test on NCI-H522 lung, -27.1% (active). For the same compound, the growth in the test with A549/ATCC NSCLC is -35% (active); in the test with 786-0 renal it was 16%; with COLO 205 colon, -50.8% (active).

As for `CCCCCCCCCCCC1=NC(C)(C)CN1CC(C)O` (stereo not given), the growth was 64.1% in the test with NCI-H23 lung; 92.8% with NCI-H226 lung; 92.2% in the test on NCI-H322M lung; 60.2% with HOP-62 NSCLC; 62.6% in the test on NCI-H460 lung; 57% with NCI-H522 lung. Besides, the growth with A549/ATCC NSCLC is 85.4%; in the test on 786-0 renal it was 69.1%; with COLO 205 colon, -97.5% (active).

Regarding `COc1cnc2c(c1)C(=O)c1c-2n(CCCNC(C)C)c(=O)c2cc(Cl)ccc12`, the growth is -64.5% (active) in the test on NCI-H23 lung; 25.5% with NCI-H226 lung; -35.7% (active) in the test on NCI-H322M lung; -88.4% (active) in the test with HOP-62 NSCLC; -82.9% (active) in the test with NCI-H460 lung; -79.8% (active) in the test on NCI-H522 lung. Also, the growth with A549/ATCC NSCLC was -84% (active); in the test on 786-0 renal it was -96.3% (active); with COLO 205 colon it was -89.8% (active).

With `CCOC(=O)c1cnc(SCC)nc1SC#N`, the growth is 94.6% in the test on NCI-H23 lung; 142% in the test with NCI-H226 lung; 103% in the test on NCI-H322M lung; 121% in the test on HOP-62 NSCLC; 115% in the test with NCI-H460 lung; 31.8% in the test with NCI-H522 lung. Also, the results for the growth in the test on A549/ATCC NSCLC, in the test with 786-0 renal and in the test with COLO 205 colon were 101%, 101% and 82.1%, respectively.

Turning to `COc1cc(Cl)cc(-c2nn(C(=O)NCCN3CCOCC3)cc2-c2ccncc2)c1`, the growth is 84.9% with NCI-H23 lung; 99.7% with NCI-H226 lung; 104% in the test with NCI-H322M lung; 56.7% with HOP-62 NSCLC; 56.1% in the test on NCI-H460 lung; 18.3% in the test on NCI-H522 lung. The growth with A549/ATCC NSCLC was 60.7%; in the test with 786-0 renal, 61.8%; with COLO 205 colon it was 42.3%.

The record behind these values is PubChem BioAssay (NCI).
